The source of these data is PubChem BioAssay.

Values without a mark were called inactive. The rule behind the calls is not given here.

Sequence of Pantothenate synthetase (Mycobacterium tuberculosis (strain ATCC 25618 / H37Rv)) (P9WIL5 whole entry, looked up): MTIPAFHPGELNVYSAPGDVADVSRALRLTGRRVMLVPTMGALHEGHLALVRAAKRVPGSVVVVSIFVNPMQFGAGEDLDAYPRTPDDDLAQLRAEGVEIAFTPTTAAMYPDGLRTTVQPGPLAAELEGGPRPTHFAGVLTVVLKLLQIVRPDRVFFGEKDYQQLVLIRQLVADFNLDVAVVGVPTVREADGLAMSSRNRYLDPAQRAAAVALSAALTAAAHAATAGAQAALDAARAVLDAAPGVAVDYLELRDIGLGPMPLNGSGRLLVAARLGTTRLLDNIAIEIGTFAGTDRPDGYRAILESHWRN

The assay concerns the target Pantothenate synthetase (Mycobacterium tuberculosis (strain ATCC 25618 / H37Rv)) (UniProt P9WIL5). In words: Recombinant Mtb pantothenate synthetase (PanC) inhibitors, coupled enzyme, confirmatory (AID 375).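 Note: 0% = full reaction with vehicle and 100% = no enzyme background.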 The note with it: coupled enzyme assay; at 10 µM, active compounds read high.
Regarding `COc1cc2[nH]c(=O)c(C(=O)NCCCN3CCCCC3)c(O)c2cc1OC`, the inhibition is 3%.

Turning to `CCCCC(=O)O[C@H]1CC[C@H]2[C@@H]3CCc4cc(O)ccc4[C@H]3CC[C@]12C`, the inhibition was 6%.

Take `Cc1cc(=O)n2nc(N3CCCC(C(=O)N4CCc5ccccc54)C3)sc2n1` (centres undefined): the inhibition was 4%.

Take `Cn1c(=N)c(S(=O)(=O)c2ccc(Cl)cc2)cc2c(=O)n3ccccc3nc21`: the inhibition is 0%.

As for `COc1ccc(C2=NOC(C(=O)NCCCN3CCOCC3)C2)cc1` (centres undefined), the inhibition is 5%.

As to `COc1ccccc1-n1cnnc1SCC(=O)c1ccc[nH]1`, the inhibition was 3%.

As to `O=C(NCCCNC(=O)c1ccccn1)c1ccccn1`, the inhibition is 12%.

For `Cc1c(C(=O)N2CCN(c3ccccc3)CC2)sc2ncnc(N3CCN(c4ccccc4)CC3)c12`, the inhibition is 0%.

Consider `CCc1ccccc1NC(=O)C(C#N)Cc1cccnc1` (centres undefined), for which the inhibition is 0%.

Regarding `CCOC(=O)N1CCC(NC(=O)c2cc3c(=O)n(C)c4ccccc4c3n2C)CC1`, the inhibition is 0%.

Regarding `CC(=O)OC1c2ccccc2C(=O)N1Cc1ccccc1Cl` (centres undefined), the inhibition was 0%.

Take `CC(=O)c1ccccc1NS(=O)(=O)c1c(C)nn(-c2ccccc2)c1C`: the inhibition is 0%.

With `CCOC(=O)CN(C(=O)CSc1nnc(-c2ccncc2)n1CCCN(C)C)c1ccccc1`, the inhibition was 11%.

`Cc1ccc(-n2ncc3c(=O)n(CC(=O)NCc4ccco4)cnc32)cc1`: the inhibition is 0%.

For `COCCNC(=O)c1ccc(Cl)c(Cl)c1`, the inhibition was 0%.

For `COc1ccc(OCC(=O)Nc2ccc(N3CCOCC3)c(Cl)c2)cc1`, the inhibition was 0%.

With `Cc1cccc(-c2c3c(=O)n(C)c(=O)n(C)c3cn2-c2ccc(O)cc2)c1`, the inhibition is 0%.

As for `O=S(=O)(c1cccs1)N1CCN(Cc2nc3ccccc3s2)CC1`, the inhibition was 0%.

As to `Cc1ccc(NC(=O)CCC(=O)O)cc1F`, the inhibition is 0%.

In the case of `CC1(C)Oc2ccc3ccc(=O)oc3c2C(N2CCCCC2)C1O` (centres undefined), the inhibition is 0%.

With `CCC(=O)N/C(N)=N/c1nc(C)c2cc(OC)ccc2n1`, the inhibition is 0%.

Turning to `c1ccc2c(c1)Cc1cc(CN3CCOCC3)ccc1-2`, the inhibition is 3%.

As for `COc1ccc(-n2c(Cc3cccn3C)nnc2SCC(=O)Nc2ccccc2)cc1`, the inhibition is 0%.

Regarding `COc1cc(-c2nc(S(=O)(=O)c3ccccc3)c(N3CCOCC3)o2)cc(OC)c1OC`, the inhibition is 8%.

In the case of `COc1ccc(C2CC(c3ccc(OC)cc3)n3nc(N)nc3N2)cc1` (centres undefined), the inhibition was 0%.

For the molecule `C/C(Cl)=C/Cn1c(SCc2ccc(Cl)cc2)nc2c1c(=O)[nH]c(=O)n2C`, the inhibition was 0%.

Regarding `C[N+](C)(C)CCOP(=O)([O-])OC[C@H](O)CO`, the inhibition was 1%.

Turning to `CC1CCCCN1CCNC(=O)c1ccc2c(=O)n(CCc3ccccc3)c(=O)[nH]c2c1` (centres undefined), the inhibition was 0%.

As to `CCN(CC)CCOC(=O)C1(C2CCCCC2)CCCCC1`, the inhibition is 0%.

`C/C(=N\O)C(=O)NCc1ccccn1`: the inhibition is 4%.

Regarding `Cc1ccccc1NC(=O)c1ccccc1`, the inhibition is 10%.

With `COc1ccc(CCn2c(=N)c(C#N)cc3c(=O)n4ccccc4nc32)cc1`, the inhibition was 0%.

With `COc1ccc(C2C(C#N)=C(N)Oc3cc4c(cc32)OCO4)cc1` (centres undefined), the inhibition was 0%.

As for `O=C(c1csc2ccccc12)N1CCCCCC1`, the inhibition is 2%.

Take `O=C(Nc1cccc(F)c1)N1CC=C(n2c(=O)[nH]c3ccccc32)CC1`: the inhibition was 5%.

With `CCOC(=O)C1=C(CS(=O)(=O)c2ccc(F)c(C)c2)NC(=O)NC1c1ccc(O)c(O)c1` (centres undefined), the inhibition is 7%.

As to `CCOc1cc(C(=O)Nc2ccon2)cc(OCC)c1OCC`, the inhibition was 8%.

With `O=c1c2c(nc3nc(CCc4ccccc4)[nH]n13)CCC2`, the inhibition was 9%.

For the molecule `CC1Cc2ccccc2N1C(=O)C12CCC(C)(C(=O)C1)C2(C)C` (centres undefined), the inhibition was 3%.

As usually defined, the inhibition is the change of the read-out against control, counted positive when it falls.
